The record followed here is PubChem BioAssay AID488890 (Southern Research Specialized Biocontainment Screening …, 2010).

Structures are written as SMILES. Out of some 320,000 compounds screened, about 1,300 (0.41%) were called active. Roughly 3% stayed inconclusive and do not appear here. How the calls were made is not given here. The list is a sample of the results. Results with a measured potency or affinity are listed apart.

The nature of this test: growth inhibition of non-replicating M. tuberculosis (AID 488890).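 Further: plate controls were DMSO cells for no effect and high antibiotic wells for full effect.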 To be noted: Mycobacterium tuberculosis non-replicating, at 25 µM, stronger effect = higher value.
Usually inhibition stands for the drop in the measured response relative to a control, in per cent. Take `C/C(=C\c1ccccc1)CN1CCC(C(=O)N2CCCC(C)C2)CC1` (stereo unspecified): the inhibition was found to be 22.3%.

Consider `COc1ccc(S(=O)(=O)N(C)C[C@H]2Oc3ccc(NS(=O)(=O)c4cn(C)cn4)cc3C(=O)N([C@H](C)CO)C[C@@H]2C)cc1`, for which the inhibition was -5.84%.

On to `O=C(CCc1nnc2ccc(NCc3ccco3)nn12)N1CCN(c2ccccc2F)CC1`, for which the inhibition amounted to 28.5%.

Take `O=C(COc1ccccc1)Nc1ccc(Cl)cc1Cl`: the inhibition was 72.1%.

`Cn1cnc2cc(NS(=O)(=O)c3ccc(Br)cc3)ccc21`: the inhibition is -3.25%.

`O=C(CCC(=O)c1ccc(F)cc1)OCc1nnc(-c2ccc([N+](=O)[O-])cc2)o1`: the inhibition worked out at 37%.

Take `Cc1cc(C(=O)N/N=C2\CCCc3ccccc32)c(C)o1`: the inhibition turned out to be 8.07%.

As for `CC(C)c1ccc2[nH]c3c(c2c1)[C@@H]1CCN2C(=O)CCC[C@H](C3)[C@H]12`, the inhibition is 18.1%.

Consider `Cc1c(NS(=O)(=O)c2ccc(N=NN(C)C)cc2)c(=O)n(-c2ccccc2)n1C`, for which the inhibition is -13.3%.

Regarding `COc1ccc2sc(-c3ccccc3OC)c(-c3ccc4c(c3)OCCO4)c2c1`, the inhibition stood at 17.4%.

As to `O=C1NC(=O)/C(=C/c2ccco2)N1`, the inhibition was -3.62%.

On to `CSc1c2c(nc3ncnn13)CCC2`, for which the inhibition is -27.5%.

For `Cc1ccc(C(=O)N2N=C(c3ccccc3)CC2(O)C(F)(F)F)o1` (stereo unspecified), the inhibition worked out at 58.8%.

Consider `Cc1ccc(C2=NN(C(=O)c3ccco3)C(O)(C(F)(F)F)C2)cc1` (stereo unspecified), for which the inhibition was 71.2%.

For `CC(C)CC1=NN(C(=O)c2ccncc2)C(O)(C(F)(F)F)C1` (stereo unspecified), the inhibition is 47.5%.

On to `O=C(c1ccco1)N1N=C(c2ccc(Br)cc2)CC1(O)C(F)(F)F` (stereo unspecified), for which the inhibition is 29.3%.

In the case of `CCOC(=O)/C(=N\Nc1ccccc1Cl)N1CCN(c2ccccc2OC)CC1`, the inhibition was found to be 19%.

On to `c1ccc(-n2cnc3cc(NCc4cccs4)ccc32)cc1`, for which the inhibition is 28.9%.

Regarding `COc1ccc2nc(NC(=O)c3ccccc3-c3ccccc3C(=O)O)sc2c1`, the inhibition is 76.6%.

In the case of `Cc1ccc(C(=O)O)c(C(=O)Nc2nc3ccccc3s2)c1`, the inhibition came out at 11.2%.

Take `O=C(COC(=O)c1ccccc1C(=O)c1ccccc1)NCc1ccc(F)cc1`: the inhibition turned out to be 31.8%.

`O=C(CCc1ccccc1)N1CCN(c2ccc(F)cc2)CC1`: the inhibition stood at 73.8%.

For `O=C(CCC(=O)N1CCN(c2ccccc2F)CC1)N1CCN(c2ccccc2)CC1`, the inhibition was 45%.

As for `COC(=O)c1ccccc1NC(=O)CN1C(=O)CSC1=O`, the inhibition is -0.76%.

For `CC(C)(C)NCC(O)CON=C1c2ccccc2-c2ccccc21` (stereo unspecified), the inhibition stood at 65.3%.

Consider `COCCNCC(O)CON=C1c2ccccc2-c2ccccc21` (stereo unspecified), for which the inhibition came to 54.3%.

As to `COc1ccc(-c2csc3ncnc(N4CCN(c5cccc(C)c5C)CC4)c23)cc1`, the inhibition stood at 11.9%.

As to `O=C(NCCN1CCOCC1)C1CCN(S(=O)(=O)N2CCCCC2)CC1`, the inhibition is -2.95%.

With `CCOC(=O)N1CCN(S(=O)(=O)c2ccc(C(=O)N(CCCN(C)C)c3nc4ccc(OC)cc4s3)cc2)CC1`, the inhibition turned out to be 3.45%.

In the case of `COc1ccc(OC)c(N/C(C)=C/C(=O)c2ccncc2)c1`, the inhibition was 0%.

With `C/C(=C\C(=O)c1ccccc1)Nc1ccc(O)cc1`, the inhibition amounted to 29.4%.

Take `COc1ccc(C(=O)c2c3ccc(OC)cc3[n+]([O-])n2Cc2ccc(C(N)=O)cc2)cc1`: the inhibition was 17.1%.

On to `COc1ccc(-c2nnc(SCC(=O)N(C)C3CCS(=O)(=O)C3)n2C(C)C)cc1` (stereo unspecified), for which the inhibition was -12.8%.

As for `Cc1ccc(C2=N/C(=C\N3CCCCC3)C(=O)O2)cc1`, the inhibition came to 21.3%.

For `CC1=N/C(=C/c2cccnc2)C(=O)O1`, the inhibition was -16.7%.

For the molecule `COc1ccccc1C(c1c(N)n(C)c(=O)n(C)c1=O)C(C)[N+](=O)[O-]` (stereo unspecified), the inhibition was found to be 53%.

Take `COc1cc(C(C[N+](=O)[O-])c2c(N)n(C)c(=O)n(C)c2=O)ccc1O` (stereo unspecified): the inhibition was 23.3%.

In the case of `COc1ccc(CCN(C)Cc2ccncc2)cc1OC`, the inhibition stood at 1.96%.

As for `O=C(Nc1cccc2cccnc12)c1cccc([N+](=O)[O-])c1`, the inhibition is 14.7%.

On to `O=[N+]([O-])c1ccc(Oc2cccc3cccnc23)c([N+](=O)[O-])c1`, for which the inhibition came out at 72%.

On to `COc1ccc(OC(=O)c2ccc(OC)c(S(=O)(=O)N3CCOCC3)c2)cc1`, for which the inhibition came out at 21.9%.

Consider `O=C(Nc1ncccc1O)c1ccc2c(c1)OCCO2`, for which the inhibition is -9.11%.

Turning to `O=C(Nc1cccc2cccnc12)c1ccc2c(c1)OCCO2`, the inhibition turned out to be 16.4%.

Take `COc1ccccc1OC(=O)c1ccc(C)c(S(=O)(=O)N2CCOCC2)c1`: the inhibition came to 16.8%.

`Cc1ccc(S(=O)(=O)NCc2cccnc2)cc1C`: the inhibition was determined as 3.38%.

With `Cn1c(SCc2nc3ccccc3[nH]2)nnc1-c1cnccn1`, the inhibition amounted to 11%.

On to `COc1ccc(CCNC(=O)C2CCN(C(=O)c3ccc(Br)cc3)CC2)cc1OC`, for which the inhibition is -3.89%.

For the molecule `CCOC(=O)Cn1c(=O)oc2ccc(C)cc21`, the inhibition was 16.3%.

Take `CCn1cc(/C=N/NC(=O)c2ccc3c(c2)OCO3)c(C)n1`: the inhibition is -8.38%.

As to `CCN(CC)C(=O)c1sc2nc(Cc3ccccc3)[nH]c(=O)c2c1C`, the inhibition turned out to be 11%.

In the case of `O=C(Nc1ccc(S(=O)(=O)Nc2ncccn2)cc1)C1=NN(c2ccccc2)C(=O)CC1`, the inhibition worked out at 36.2%.

`O=C(N/N=C/c1ccc(N2CCOCC2)cc1)C1CC1`: the inhibition was 3.95%.

On to `COC1CCCN(Cc2c(C(=O)N3CCN(C4CCCCC4)CC3)nc3ccccn23)C1` (stereo unspecified), for which the inhibition is 6.53%.

In the case of `O=C(C1=C[C@H](c2ccc(C(F)(F)F)cc2)C[C@H](OCc2ccc(CO)cc2)O1)N1CCCCCCC1`, the inhibition worked out at 23%.

Consider `Cc1cccc(CN2CCc3c([nH]c4ccccc34)C2C(C)(C)C)n1` (stereo unspecified), for which the inhibition was 14.5%.

For the molecule `OC(CNCC1CCCO1)Cn1c2ccccc2c2ccccc21` (stereo unspecified), the inhibition was found to be 25.3%.

As for `OC(CNCC1CCCO1)COc1ccc(OCC(O)CNCC2CCCO2)cc1` (stereo unspecified), the inhibition was 10.8%.

With `Cc1ccc(O)c(CNc2nccs2)c1`, the inhibition was -1.47%.

Consider `O=C(CCNS(=O)(=O)c1ccc(OC(F)(F)F)cc1)N1CCN(C/C=C/c2ccccc2)CC1`, for which the inhibition turned out to be 47.4%.

On to `O=C1CNC(=S)N1CCCn1ccnc1`, for which the inhibition was found to be 2.92%.

For the molecule `Cc1ccc(CCC(=O)Nc2ccc(CC(=O)O)cc2)o1`, the inhibition is 9.94%.

On to `CCOC(=O)c1ccc(NC(=O)CCc2ccc(C)o2)cc1`, for which the inhibition is 79.2%.

As for `Cc1ccc(CCC(=O)Nc2ccc(C#N)cc2)o1`, the inhibition was 50.3%.

As to `CC(=O)Nc1ccc(NC(=O)CCc2ccc(C)o2)cc1`, the inhibition amounted to 16.7%.

With `O=C(N/N=C\c1ccncc1)c1ccccc1O`, the inhibition worked out at 19.9%.

For the molecule `O=C(N/N=C/c1ccc(OCc2ccccc2)cc1)c1ccco1`, the inhibition is 6.81%.

Regarding `Cc1noc(C)c1COC(=O)CCc1nc2ccccc2c(=O)[nH]1`, the inhibition was -4.31%.

With `COc1ccc(NC(=O)Nc2c(O)ccc3ccccc23)cc1`, the inhibition amounted to 17.9%.

With `COc1ccc(C(=O)Nc2ccc(O)c3ccccc23)cc1`, the inhibition is 75.7%.

Regarding `CCCNc1nc2nc3ccccn3c(=O)c2cc1C(=O)NCCN1CCOCC1`, the inhibition was -18.1%.

Regarding `O=C(Nc1c(F)cc(F)cc1Br)c1cc(-c2ccc(O)cc2)on1`, the inhibition came to 79.2%.

Turning to `COc1ccc(-c2cc(C(=O)Nc3c(F)cc(F)cc3Br)no2)cc1`, the inhibition was 79.1%.

For the molecule `CN(/N=C/C=C/c1ccccc1)C1=NS(=O)(=O)c2ccccc21`, the inhibition was -1.47%.

`O=S1(=O)N=C(N/N=C/c2ccccn2)c2ccccc21`: the inhibition was 10.2%.

As to `COc1ccccc1NC(=O)CC1SC(=N)N(c2ccccc2)C1=O` (stereo unspecified), the inhibition is -5.17%.

`Cc1cc(S(=O)(=O)NCCC2=CCCCC2)ccc1Br`: the inhibition was 34.3%.

In the case of `O=C(NC(=S)NCC1CCCO1)c1ccc(Br)o1` (stereo unspecified), the inhibition was -17.8%.

`NS(=O)(=O)c1ccc(NC(=O)Cn2nc(C(=O)O)c3ccccc3c2=O)cc1`: the inhibition turned out to be 2.92%.

For the molecule `Cc1ccc2cc(/C=N/NC(=O)CN3CCOCC3)c(Cl)nc2c1`, the inhibition was 6.43%.

For `COc1cc(C2N(c3ccc(Cl)cc3)C(=O)C3CCCN32)cc(OC)c1OC` (stereo unspecified), the inhibition is -23.2%.

For the molecule `CCc1nnc(NC(=O)c2c(-c3ccccc3)noc2C)s1`, the inhibition was 13.3%.

For the molecule `COc1ccc(Cc2nnc(NC(=O)c3c(-c4ccccc4)noc3C)s2)cc1`, the inhibition worked out at 4.39%.

For `CC1(C)CC(=O)C(Sc2ccccc2C(=O)O)=C(O)C1`, the inhibition was -8.16%.

For the molecule `COc1ccc(C(=O)C[n+]2ccc3c(c2)nc(-c2ccccc2)n3C)cc1`, the inhibition is 65.3%.

Turning to `O=C(CN1CCN(c2ccc(Cl)cc2)CC1)Nc1cccc(F)c1`, the inhibition is 69%.

For the molecule `COCc1cc(C)nc2sc(C(=O)N3CCCC3)c(N)c12`, the inhibition worked out at 3.21%.

As to `CCC(CC)c1nnc(NC(=O)c2ccco2)s1`, the inhibition came out at 14.7%.

Regarding `CCC(CC)c1nnc(NC(=O)c2cc(-c3ccccc3)nc3ccccc23)s1`, the inhibition worked out at 18.4%.

On to `O=c1[nH]c(=O)n(Cc2ccccc2Cl)c(O)c1C=Nc1ccc(F)cc1`, for which the inhibition is -1.58%.

On to `CCCCn1c(O)c(/C=C2\C=Nc3ccccc32)c(=O)[nH]c1=O`, for which the inhibition was found to be 59%.

Take `CCCCn1c(O)c(/C=N/NC(=O)c2ccncc2)c(=O)[nH]c1=O`: the inhibition came to 53.7%.

For `CCCCn1c(O)c(C=NCCCn2ccnc2)c(=O)[nH]c1=O`, the inhibition came out at 5.46%.

Take `Cn1c(O)c(/C=C2/C=CC=N2)c(=O)[nH]c1=O`: the inhibition is 75.9%.

For the molecule `O=c1[nH]c(=O)n(Cc2ccccc2)c(O)c1/C=C1\C=Nc2ccccc21`, the inhibition worked out at 66.3%.

`O=C(Nc1cccc(-n2cnnn2)c1)c1ccncc1`: the inhibition came to 0.55%.

With `Cc1[nH]c2ccc(F)cc2c1CCN(Cc1ccncc1)C(=S)Nc1cccc(F)c1`, the inhibition stood at 16.2%.

For the molecule `COc1ccc(/C=N/NC(=O)NC23CC4CC(CC(C4)C2)C3)c(OC)c1`, the inhibition is 27.6%.

`Cc1ccc(-c2noc(=O)n2CC(=O)Nc2ccc(S(=O)(=O)NC3CC3)cc2)cc1`: the inhibition worked out at 11.5%.

Take `O=C(NCCN1CCN(c2ccccc2)CC1)C1CCN(S(=O)(=O)c2cccc3nonc23)CC1`: the inhibition came to 18.8%.

In the case of `O=C(NC1CCCCCC1)c1ccc(CS(=O)(=O)Cc2ccc(F)cc2)o1`, the inhibition came out at 1.29%.

As for `Nc1nc(NCc2c(F)cccc2Cl)nn1-c1ccccc1`, the inhibition turned out to be 2.25%.

Turning to `CCCSc1nnc(Cn2c(=O)sc3ccccc32)n1-c1ccccc1`, the inhibition was 7.2%.

In the case of `CN(CC(=O)Nc1cccc(F)c1)C(=O)c1ccc(OCC2CCCO2)cc1` (stereo unspecified), the inhibition is -4.27%.

Take `Cc1ccc(S(=O)(=O)N2CCC(C(=O)OCC(=O)NCCc3ccccc3)CC2)cc1C`: the inhibition came out at 27.8%.

Regarding `CCOC(=O)C1CCN(S(=O)(=O)c2ccc(C)c(C)c2)CC1`, the inhibition is -7.38%.

As for `O=C(NCCC(=O)N(CCc1ccccc1)Cc1ccccc1)c1ccc(Br)cc1`, the inhibition is 22.1%.

`Fc1ccc2nc(C(F)(F)F)cc(N3CCOCC3)c2c1`: the inhibition was -5.99%.

Regarding `COc1ccc(-c2nnc(Nc3nc4c(OC)cccc4s3)o2)c(OC)c1`, the inhibition turned out to be 60.8%.

On to `COc1ccccc1-c1nnc(Nc2nc3c(OC)cccc3s2)o1`, for which the inhibition came out at 19%.

As for `COc1cccc2sc(NN)nc12`, the inhibition is -6.89%.

Regarding `COc1cccc2sc(Nc3nc(-c4ccncc4)cs3)nc12`, the inhibition was found to be 31.8%.
